Test results: paper PMC7862700, “An all-to-all approach to the identification of sequence-specific readers for epigenetic DNA modifications on cytosine”

Assays:
Test in all cases: DAPPL (digital affinity profiling via proximity ligation, sequencing); 10 mM Tris-HCl pH 7.5, 50 mM NaCl, 1 mM DTT, 4% glycerol, room temperature, 30 min; GST-TFs on glutathione beads, 16-mer random dsDNA library, 0.1% formaldehyde crosslink after washing; high values mean tight binding
FEV = molecular target: T1, FEV (Homo sapiens, UniProt Q99581 1-238); details: protein: recombinant; tags: N-terminal GST; dsDNA, one strand shown
T1 sequence: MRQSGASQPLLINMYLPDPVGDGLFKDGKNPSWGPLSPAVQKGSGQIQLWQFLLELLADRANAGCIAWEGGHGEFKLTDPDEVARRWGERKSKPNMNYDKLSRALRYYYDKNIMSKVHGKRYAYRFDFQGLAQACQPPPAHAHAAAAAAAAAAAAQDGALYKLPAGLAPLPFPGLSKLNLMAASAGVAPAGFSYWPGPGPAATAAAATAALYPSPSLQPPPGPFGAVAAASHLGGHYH
In short: (§1)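 Yeast served to express human transcription factors as GST fusions, which were then captured on glutathione beads and labelled with DNA barcodes. Pooled with a tag-only sample, they were incubated with 200 nmole of a 16-mer random double-stranded DNA library for 30 min at room temperature in Tris/NaCl/DTT/glycerol buffer, washed, crosslinked with 0.1% formaldehyde, ligated by proximity, amplified by PCR and sequenced. Dividing each hexamer's read frequency for a factor by its frequency for the tag-only sample gives the binding signal.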

ETV5 = ETV5 (Homo sapiens, UniProt P41161 1-510); details: protein: recombinant; tags: N-terminal GST; dsDNA, one strand shown
Chain of ETV5 (P41161 whole entry): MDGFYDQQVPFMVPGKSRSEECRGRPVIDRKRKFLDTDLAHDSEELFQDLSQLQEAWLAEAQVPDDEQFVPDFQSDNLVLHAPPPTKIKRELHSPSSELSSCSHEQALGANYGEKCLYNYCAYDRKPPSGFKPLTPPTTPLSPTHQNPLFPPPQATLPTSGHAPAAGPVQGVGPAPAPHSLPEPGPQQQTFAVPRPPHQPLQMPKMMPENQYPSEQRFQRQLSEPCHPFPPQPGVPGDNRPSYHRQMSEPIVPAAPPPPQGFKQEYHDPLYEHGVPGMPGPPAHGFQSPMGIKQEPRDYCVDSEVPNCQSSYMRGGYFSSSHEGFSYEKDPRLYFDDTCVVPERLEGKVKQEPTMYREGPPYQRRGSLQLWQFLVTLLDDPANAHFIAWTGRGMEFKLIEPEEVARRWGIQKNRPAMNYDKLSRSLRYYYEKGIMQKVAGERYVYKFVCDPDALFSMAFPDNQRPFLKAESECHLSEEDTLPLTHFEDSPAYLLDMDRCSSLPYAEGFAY
In short: as §1

HSF1 = HSF1 (Homo sapiens, UniProt Q00613 1-529); details: protein: recombinant; tags: N-terminal GST; chain copies: 3; dsDNA, one strand shown
Chain of HSF1 (Q00613 whole entry): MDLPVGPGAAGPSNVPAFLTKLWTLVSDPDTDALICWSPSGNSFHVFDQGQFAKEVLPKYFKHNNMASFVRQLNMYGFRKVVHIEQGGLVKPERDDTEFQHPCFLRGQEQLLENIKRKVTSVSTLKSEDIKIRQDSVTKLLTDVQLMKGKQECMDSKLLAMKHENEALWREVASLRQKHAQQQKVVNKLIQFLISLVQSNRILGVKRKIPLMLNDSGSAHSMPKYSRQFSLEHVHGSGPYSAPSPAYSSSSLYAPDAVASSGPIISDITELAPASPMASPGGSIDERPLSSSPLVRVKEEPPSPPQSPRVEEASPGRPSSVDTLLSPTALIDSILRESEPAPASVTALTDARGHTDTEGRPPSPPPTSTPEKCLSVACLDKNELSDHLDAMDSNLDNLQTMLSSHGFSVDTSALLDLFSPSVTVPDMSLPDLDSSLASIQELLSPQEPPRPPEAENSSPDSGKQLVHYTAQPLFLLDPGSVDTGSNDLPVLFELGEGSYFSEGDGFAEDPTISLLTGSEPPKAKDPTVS
In short: as §1

SPIC = molecular target: T2, SPIC (Homo sapiens, UniProt Q8N5J4 1-248); details: protein: recombinant; tags: N-terminal GST; dsDNA, one strand shown
T2 sequence: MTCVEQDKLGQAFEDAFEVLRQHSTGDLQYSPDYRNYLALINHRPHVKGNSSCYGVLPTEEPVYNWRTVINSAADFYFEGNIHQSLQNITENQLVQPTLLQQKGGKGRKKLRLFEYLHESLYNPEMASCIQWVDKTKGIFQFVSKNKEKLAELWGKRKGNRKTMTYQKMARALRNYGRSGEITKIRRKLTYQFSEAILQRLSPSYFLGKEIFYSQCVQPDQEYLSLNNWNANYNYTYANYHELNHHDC
In short: as §1

ELF4 = ELF4 (Homo sapiens, UniProt Q99607 1-663); details: protein: recombinant; tags: N-terminal GST; dsDNA, one strand shown
Chain of ELF4 (Q99607 whole entry): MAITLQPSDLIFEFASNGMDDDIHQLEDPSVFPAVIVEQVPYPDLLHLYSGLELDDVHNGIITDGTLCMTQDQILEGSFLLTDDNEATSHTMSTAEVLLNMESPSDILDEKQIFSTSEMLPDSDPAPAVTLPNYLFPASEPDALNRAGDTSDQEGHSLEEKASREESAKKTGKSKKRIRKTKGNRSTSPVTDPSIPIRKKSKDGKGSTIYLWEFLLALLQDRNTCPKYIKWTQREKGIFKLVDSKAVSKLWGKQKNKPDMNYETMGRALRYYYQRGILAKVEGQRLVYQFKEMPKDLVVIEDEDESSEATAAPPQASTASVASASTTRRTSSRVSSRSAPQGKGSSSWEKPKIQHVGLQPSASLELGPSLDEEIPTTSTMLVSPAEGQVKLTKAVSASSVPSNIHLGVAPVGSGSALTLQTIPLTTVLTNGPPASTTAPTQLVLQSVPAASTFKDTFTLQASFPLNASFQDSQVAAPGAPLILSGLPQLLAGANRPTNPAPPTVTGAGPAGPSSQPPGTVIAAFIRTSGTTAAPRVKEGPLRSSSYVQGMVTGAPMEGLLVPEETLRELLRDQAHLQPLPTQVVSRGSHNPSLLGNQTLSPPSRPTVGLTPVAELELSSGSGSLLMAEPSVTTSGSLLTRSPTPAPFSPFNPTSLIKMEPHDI
In short: as §1

ELK4 = molecular target: T3, ELK4 (Homo sapiens, UniProt P28324-2 1-405); details: protein: recombinant; tags: N-terminal GST; dsDNA, one strand shown
T3 sequence: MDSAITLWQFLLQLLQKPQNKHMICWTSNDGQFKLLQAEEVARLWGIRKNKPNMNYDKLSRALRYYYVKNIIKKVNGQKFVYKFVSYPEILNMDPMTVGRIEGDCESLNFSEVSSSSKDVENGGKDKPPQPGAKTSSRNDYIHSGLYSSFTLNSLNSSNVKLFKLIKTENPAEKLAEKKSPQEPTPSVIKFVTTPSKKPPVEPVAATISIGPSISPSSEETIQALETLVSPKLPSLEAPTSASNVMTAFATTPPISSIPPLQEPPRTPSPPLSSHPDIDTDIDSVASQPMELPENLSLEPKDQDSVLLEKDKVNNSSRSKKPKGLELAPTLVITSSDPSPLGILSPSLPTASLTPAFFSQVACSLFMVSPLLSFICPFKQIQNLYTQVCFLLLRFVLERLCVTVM
In short: as §1

ETV2 = molecular target: T4, ETV2 (Homo sapiens, UniProt O00321 1-342); details: protein: recombinant; tags: N-terminal GST; dsDNA, one strand shown
T4 sequence: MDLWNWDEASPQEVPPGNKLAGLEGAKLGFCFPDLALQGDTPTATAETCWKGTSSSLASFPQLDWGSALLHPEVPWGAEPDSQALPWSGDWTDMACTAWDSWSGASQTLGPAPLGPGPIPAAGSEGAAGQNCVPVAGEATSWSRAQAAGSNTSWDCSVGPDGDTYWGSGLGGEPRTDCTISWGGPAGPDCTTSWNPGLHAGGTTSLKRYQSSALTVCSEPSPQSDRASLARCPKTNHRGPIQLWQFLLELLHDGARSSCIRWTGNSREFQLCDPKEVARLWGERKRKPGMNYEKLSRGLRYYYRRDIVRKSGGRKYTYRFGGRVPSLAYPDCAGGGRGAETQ
In short: as §1

ELF3 = molecular target: T5, ELF3 (Homo sapiens, UniProt P78545 1-371); details: protein: recombinant; tags: N-terminal GST; dsDNA, one strand shown
T5 sequence: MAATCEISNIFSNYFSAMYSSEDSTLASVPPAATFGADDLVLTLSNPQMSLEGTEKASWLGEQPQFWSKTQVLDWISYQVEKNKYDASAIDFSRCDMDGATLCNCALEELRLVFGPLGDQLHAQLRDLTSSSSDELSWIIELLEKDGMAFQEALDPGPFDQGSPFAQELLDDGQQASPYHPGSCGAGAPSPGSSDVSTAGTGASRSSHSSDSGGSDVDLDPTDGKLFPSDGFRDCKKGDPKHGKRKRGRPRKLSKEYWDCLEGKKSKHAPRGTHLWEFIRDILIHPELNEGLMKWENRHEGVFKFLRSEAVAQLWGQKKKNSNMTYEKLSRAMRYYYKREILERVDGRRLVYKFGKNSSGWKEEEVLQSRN
In short: as §1

CRX = CRX (Homo sapiens, UniProt O43186 1-299); details: protein: recombinant; tags: N-terminal GST; dsDNA, one strand shown
Chain of CRX (O43186 whole entry): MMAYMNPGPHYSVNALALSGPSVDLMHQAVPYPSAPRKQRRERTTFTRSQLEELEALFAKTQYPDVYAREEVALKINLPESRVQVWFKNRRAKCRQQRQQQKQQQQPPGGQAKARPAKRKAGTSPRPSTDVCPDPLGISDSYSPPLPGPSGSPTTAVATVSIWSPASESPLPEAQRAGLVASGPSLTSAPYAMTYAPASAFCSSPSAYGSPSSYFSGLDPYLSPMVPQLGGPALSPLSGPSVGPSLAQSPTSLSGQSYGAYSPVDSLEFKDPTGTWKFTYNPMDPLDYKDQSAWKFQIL
In short: as §1

ETV1 = ETV1 (Homo sapiens, UniProt P50549 1-477); details: protein: recombinant; tags: N-terminal GST; dsDNA, one strand shown
Chain of ETV1 (P50549 whole entry): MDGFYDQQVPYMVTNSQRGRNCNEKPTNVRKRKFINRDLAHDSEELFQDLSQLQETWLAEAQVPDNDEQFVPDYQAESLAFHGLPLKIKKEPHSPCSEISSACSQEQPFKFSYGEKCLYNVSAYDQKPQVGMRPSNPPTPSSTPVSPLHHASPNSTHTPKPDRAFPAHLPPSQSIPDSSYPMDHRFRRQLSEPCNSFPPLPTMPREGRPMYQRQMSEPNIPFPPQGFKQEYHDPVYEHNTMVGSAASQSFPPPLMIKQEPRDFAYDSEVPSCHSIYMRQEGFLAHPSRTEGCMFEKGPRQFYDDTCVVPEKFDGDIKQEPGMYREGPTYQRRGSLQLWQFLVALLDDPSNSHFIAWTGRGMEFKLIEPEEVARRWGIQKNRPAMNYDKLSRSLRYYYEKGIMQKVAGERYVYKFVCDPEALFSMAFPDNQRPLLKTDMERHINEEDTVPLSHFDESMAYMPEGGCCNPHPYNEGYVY
In short: as §1

ERF = molecular target: T6, ERF (Homo sapiens, UniProt P50548 1-548); details: protein: recombinant; tags: N-terminal GST; dsDNA, one strand shown
T6 sequence: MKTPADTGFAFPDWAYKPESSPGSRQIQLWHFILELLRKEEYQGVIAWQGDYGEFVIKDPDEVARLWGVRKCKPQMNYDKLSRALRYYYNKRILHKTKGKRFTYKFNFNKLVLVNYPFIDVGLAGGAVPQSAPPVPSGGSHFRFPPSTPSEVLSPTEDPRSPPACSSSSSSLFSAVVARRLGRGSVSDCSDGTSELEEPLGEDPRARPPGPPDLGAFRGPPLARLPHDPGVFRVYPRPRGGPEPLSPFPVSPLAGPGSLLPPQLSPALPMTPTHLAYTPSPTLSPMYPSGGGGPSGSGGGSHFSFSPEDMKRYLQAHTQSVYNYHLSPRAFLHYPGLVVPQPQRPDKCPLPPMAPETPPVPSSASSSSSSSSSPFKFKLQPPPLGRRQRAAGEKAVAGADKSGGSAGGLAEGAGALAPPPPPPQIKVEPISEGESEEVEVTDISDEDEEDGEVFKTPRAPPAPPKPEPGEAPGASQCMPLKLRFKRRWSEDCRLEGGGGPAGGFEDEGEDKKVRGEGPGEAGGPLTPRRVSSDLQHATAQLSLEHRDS
In short: as §1

ETV3L = molecular target: T7, ETV3L (Homo sapiens, UniProt Q6ZN32 1-361); details: protein: recombinant; tags: N-terminal GST; dsDNA, one strand shown
T7 sequence: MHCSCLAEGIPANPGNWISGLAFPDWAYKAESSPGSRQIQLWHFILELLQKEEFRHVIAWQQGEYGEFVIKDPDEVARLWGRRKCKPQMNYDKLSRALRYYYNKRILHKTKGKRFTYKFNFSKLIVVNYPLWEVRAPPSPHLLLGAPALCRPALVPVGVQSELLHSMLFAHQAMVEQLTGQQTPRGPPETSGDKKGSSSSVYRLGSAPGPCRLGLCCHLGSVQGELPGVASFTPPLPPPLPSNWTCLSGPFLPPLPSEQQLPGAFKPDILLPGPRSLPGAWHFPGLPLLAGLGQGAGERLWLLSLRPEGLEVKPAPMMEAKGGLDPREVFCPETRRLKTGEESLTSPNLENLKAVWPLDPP
In short: as §1

ETS2 = molecular target: T8, ETS2 (Homo sapiens, UniProt P15036 1-469); details: protein: recombinant; tags: N-terminal GST; dsDNA, one strand shown
T8 sequence: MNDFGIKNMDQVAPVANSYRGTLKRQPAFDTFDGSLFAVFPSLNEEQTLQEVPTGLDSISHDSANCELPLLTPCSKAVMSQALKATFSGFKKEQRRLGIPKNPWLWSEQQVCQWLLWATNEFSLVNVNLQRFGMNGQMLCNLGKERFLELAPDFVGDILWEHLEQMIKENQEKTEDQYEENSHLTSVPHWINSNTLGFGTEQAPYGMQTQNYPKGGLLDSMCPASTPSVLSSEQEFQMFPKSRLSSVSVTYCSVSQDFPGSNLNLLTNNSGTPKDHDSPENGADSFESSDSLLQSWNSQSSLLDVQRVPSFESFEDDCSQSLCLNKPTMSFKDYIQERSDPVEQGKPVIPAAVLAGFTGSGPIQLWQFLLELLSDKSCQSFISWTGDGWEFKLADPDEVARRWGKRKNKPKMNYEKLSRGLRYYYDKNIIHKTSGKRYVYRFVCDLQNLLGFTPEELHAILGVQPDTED
In short: as §1

SPDEF = molecular target: T9, SPDEF (Homo sapiens, UniProt O95238 1-335); details: protein: recombinant; tags: N-terminal GST; dsDNA, one strand shown
T9 sequence: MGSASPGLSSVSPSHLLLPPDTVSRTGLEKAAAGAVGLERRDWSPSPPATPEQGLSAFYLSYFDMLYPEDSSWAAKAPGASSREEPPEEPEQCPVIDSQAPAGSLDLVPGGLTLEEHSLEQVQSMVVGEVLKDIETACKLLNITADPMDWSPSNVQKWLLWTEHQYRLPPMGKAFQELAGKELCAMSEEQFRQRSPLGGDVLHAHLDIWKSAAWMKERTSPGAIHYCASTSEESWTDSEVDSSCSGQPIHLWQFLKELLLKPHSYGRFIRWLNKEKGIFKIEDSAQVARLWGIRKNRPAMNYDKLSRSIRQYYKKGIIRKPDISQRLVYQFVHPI
In short: as §1

ETV7 = molecular target: T10, ETV7 (Homo sapiens, UniProt Q9Y603 1-341); details: protein: recombinant; tags: N-terminal GST; dsDNA, one strand shown
T10 sequence: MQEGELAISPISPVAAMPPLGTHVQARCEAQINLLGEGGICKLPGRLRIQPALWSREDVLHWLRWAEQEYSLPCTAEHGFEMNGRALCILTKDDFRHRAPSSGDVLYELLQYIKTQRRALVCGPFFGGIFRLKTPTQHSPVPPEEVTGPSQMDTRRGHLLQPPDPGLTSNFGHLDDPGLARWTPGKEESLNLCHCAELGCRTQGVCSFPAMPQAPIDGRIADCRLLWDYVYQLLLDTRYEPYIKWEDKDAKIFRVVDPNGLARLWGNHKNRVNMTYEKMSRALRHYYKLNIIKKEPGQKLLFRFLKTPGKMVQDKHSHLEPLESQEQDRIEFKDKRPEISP
In short: as §1

ELF5 = molecular target: T11, ELF5 (Homo sapiens, UniProt Q9UKW6-2 1-255); details: protein: recombinant; tags: N-terminal GST; dsDNA, one strand shown
T11 sequence: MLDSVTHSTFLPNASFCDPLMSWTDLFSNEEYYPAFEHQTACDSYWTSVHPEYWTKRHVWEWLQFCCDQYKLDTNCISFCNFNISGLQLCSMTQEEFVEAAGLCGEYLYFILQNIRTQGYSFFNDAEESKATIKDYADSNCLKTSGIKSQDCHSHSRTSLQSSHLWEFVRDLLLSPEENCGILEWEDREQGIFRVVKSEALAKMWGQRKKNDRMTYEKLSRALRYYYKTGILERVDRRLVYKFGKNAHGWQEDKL
In short: as §1

ETV3 = molecular target: T12, ETV3 (Homo sapiens, UniProt P41162-2 1-143); details: protein: recombinant; tags: N-terminal GST; dsDNA, one strand shown
T12 sequence: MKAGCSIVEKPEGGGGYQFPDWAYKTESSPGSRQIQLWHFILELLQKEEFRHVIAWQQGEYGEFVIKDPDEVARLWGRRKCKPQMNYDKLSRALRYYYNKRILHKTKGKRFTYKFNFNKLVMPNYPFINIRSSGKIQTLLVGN
In short: as §1

ETV6 = ETV6 (Homo sapiens, UniProt P41212 1-452); details: protein: recombinant; tags: N-terminal GST; dsDNA, one strand shown
Chain of ETV6 (P41212 whole entry): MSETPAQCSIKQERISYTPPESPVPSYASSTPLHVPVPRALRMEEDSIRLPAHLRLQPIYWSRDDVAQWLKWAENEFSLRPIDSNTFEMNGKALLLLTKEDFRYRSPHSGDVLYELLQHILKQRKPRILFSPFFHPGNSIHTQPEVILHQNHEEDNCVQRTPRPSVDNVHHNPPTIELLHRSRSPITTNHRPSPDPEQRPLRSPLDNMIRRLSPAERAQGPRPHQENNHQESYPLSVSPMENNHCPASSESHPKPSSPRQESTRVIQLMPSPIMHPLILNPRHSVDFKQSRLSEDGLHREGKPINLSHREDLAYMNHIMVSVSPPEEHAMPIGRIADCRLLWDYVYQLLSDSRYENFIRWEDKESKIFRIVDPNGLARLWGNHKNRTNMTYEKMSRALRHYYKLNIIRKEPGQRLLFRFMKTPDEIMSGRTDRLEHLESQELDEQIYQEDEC
In short: as §1

Question: How did the binding signal (FEV) turn out when GACCTA was run?
Answer: 1.17 fold enrichment (6-mer frequency, TF over GST control)

Question: What about the binding signal (ETV5) of the same sequence?
Answer: 1.2 fold enrichment (6-mer frequency, TF over GST control)

Question: And the binding signal (HSF1)?
Answer: 1.06 fold enrichment (6-mer frequency, TF over GST control)

Question: And the binding signal (SPIC)?
Answer: 1.18 fold enrichment (6-mer frequency, TF over GST control)

Question: What about the binding signal (ELF4) of the same sequence?
Answer: 1.24 fold enrichment (6-mer frequency, TF over GST control)

Question: And the binding signal (ELK4)?
Answer: 1.14 fold enrichment (6-mer frequency, TF over GST control)

Question: And the binding signal (ETV2)?
Answer: 1.26 fold enrichment (6-mer frequency, TF over GST control)

Question: And the binding signal (ELF3)?
Answer: 1.06 fold enrichment (6-mer frequency, TF over GST control)

Question: What about the binding signal (CRX) of the same sequence?
Answer: 1.07 fold enrichment (6-mer frequency, TF over GST control)

Question: And the binding signal (ETV1)?
Answer: 1.16 fold enrichment (6-mer frequency, TF over GST control)

Question: What about the binding signal (ERF) of the same sequence?
Answer: 1.09 fold enrichment (6-mer frequency, TF over GST control)

Question: And the binding signal (ETV3L)?
Answer: 1.31 fold enrichment (6-mer frequency, TF over GST control)

Question: And the binding signal (ETS2)?
Answer: 1.19 fold enrichment (6-mer frequency, TF over GST control)

Question: And the binding signal (SPDEF)?
Answer: 1.13 fold enrichment (6-mer frequency, TF over GST control)

Question: And the binding signal (ETV7)?
Answer: 1.2 fold enrichment (6-mer frequency, TF over GST control)

Question: What about the binding signal (ELF5) of the same sequence?
Answer: 1.15 fold enrichment (6-mer frequency, TF over GST control)

Question: And the binding signal (ETV3)?
Answer: 1.07 fold enrichment (6-mer frequency, TF over GST control)

Question: What about the binding signal (ETV6) of the same sequence?
Answer: 1.22 fold enrichment (6-mer frequency, TF over GST control)
